Consider 14 compounds from PubChem BioAssay (NCI).

The structures appear in SMILES notation. This is part of a sample that, as a whole, favours compounds with a hit. Of some 83,000 tested, about 20% had one in any assay.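 Treatment: one concentration, 48 hours, 96-well format. Scoring: percent growth, with anything below 10 considered active.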 Values without a mark were called inactive. The source made the active and inactive calls.

For this assay, the system named is CCRF-CEM leukemia. Put plainly: NCI-60 one-dose screen, 48 h (100 = growth as untreated, 0 = no growth, -100 = all killed). The note with it: 10 µM unless noted.
Regarding `Cn1c2ccccc2c2c3c(c4c5ccccc5n(C)c4c21)C(=O)OC3`, the growth is 98.4%.

Regarding `CNC(=O)c1cc(Cn2nc(C)c(NC(=O)Nc3ccc(Cl)c(C(F)(F)F)c3)c2C)ccn1`, the growth is 92.1%.

Take `O=C(Nc1ccc(NC(=O)c2cc(=O)[nH]c3ccccc23)cc1)Nc1cccc(Cl)c1`: the growth was 77.1%.

`COc1ccc(C(=O)CSc2nc(-c3cc(OC)ccc3OC)cc(-c3ccc(Cl)cc3)c2C#N)cc1`: the growth was 98.2%.

Regarding `Cc1cc(C)c(S(=O)(=O)Oc2ccccc2[N+](=O)[O-])c(C)c1`, the growth is 20.6%.

`O=C(CCN1CCCC1)Nc1ccc2c(NCc3ccccc3)c3ccccc3nc2c1`: the growth was -23.6% (active).

`CCN(CC)c1ccc(/C=N/NC(=O)CSc2nc3ccccc3c(=O)n2CCc2ccc(S(N)(=O)=O)cc2)c(O)c1`: the growth was 7.41% (active).

`O=C(CSc1nc2sc3c(c2c(=O)n1-c1ccc(Cl)cc1)CCCC3)Nc1nc(-c2cccc(Br)c2)cs1`: the growth was 87.7%.

Take `COc1ccc(C(C)=O)c(OC)c1`: the growth was 103%.

Regarding `COc1cccc(-c2nc3occn3c2-c2ccnc(NCCCNS(=O)(=O)c3ccc(C(F)(F)F)cc3)n2)c1`, the growth was 93.9%.

Turning to `C=C1C(=O)O[C@H]2[C@H]1CC/C(C(=O)NCCCCCNC(=O)/C1=C/CC[C@@]3(C)O[C@H]3[C@H]3OC(=O)C(=C)[C@@H]3CC1)=C\CC[C@@]1(C)O[C@@H]21`, the growth is 105%.

With `C=C1C(=O)O[C@H]2[C@H]1CC/C(COC(=O)NCc1c[nH]c3ccc(F)cc13)=C\CC[C@@]1(C)O[C@@H]21`, the growth was -8.32% (active).

Take `Cc1cc2nc3c4cccc(O)c4n(CCN(C)C)c3nc2cc1C`: the growth was 27%.

Take `O=C(Cc1ccccc1)NNc1nc(Cl)nc(N2CCN(C(c3ccccc3)c3ccccc3)CC2)n1`: the growth is 11.1%.
